# ± gives the standard deviation.
# T1: HaloTag-ATRX ADD domain (163-292)
# T1 chain: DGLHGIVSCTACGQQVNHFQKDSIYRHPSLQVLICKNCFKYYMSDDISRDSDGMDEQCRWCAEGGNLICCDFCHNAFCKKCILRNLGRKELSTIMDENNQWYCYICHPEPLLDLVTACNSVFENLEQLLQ
# Legend:
# Experiment in all cases: peptide microarray binding signal (635 nm), min-max normalized on array (fraction of array maximum); higher = stronger binding
# Conditions in all cases: peptide region: H2B 17-29
# [1] = biological target: T1, HaloTag-ATRX ADD domain (163-292)
# Method: (§1)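 Histone 13-mer peptides were synthesized as cellulose conjugates with a C-terminal 20-atom PEG linker and printed in triplicate on nitrocellulose. The sequence given is the unmodified backbone; PTMs (Kme1/2/3, Kac, Sph/Tph, Rme/Rme2a/Rme2s, Rcit) are listed in the label and the 'peptide modifications' condition. Slides were probed at 4 °C for 1 h with biotin-labelled (HQ)5-HaloTag reader fusions (ATRX-ADD, ING2-PHD) then streptavidin-Alexa647, or with rabbit histone antibodies then anti-rabbit Alexa647. The mean 635 nm signal of the triplicate spots was scaled 0-1 between the lowest and highest values on each array.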
# [2] = biological target: HaloTag-ING2 PHD (mouse Ing2 200-280)
# Method: as §1
# [3] = biological target: anti-H3K4me3 antibody ab8580
# Method: as §1
# [4] = biological target: anti-H3K9me3 antibody ab8898
# Method: as §1
# [5] = peptide modifications: H2BK20ac H2BK23ac H2BK28ac, binder concentration: 1:2,000 dilution
# [6] = peptide modifications: H2BK20ac H2BK23ac H2BK28ac, binder concentration: 1:10,000 dilution
# [7] = peptide modifications: H2BK20ac H2BK23ac H2BK24ac H2BK27ac, binder concentration: 1:2,000 dilution
# [8] = peptide modifications: H2BK20ac H2BK23ac H2BK24ac H2BK27ac, binder concentration: 1:10,000 dilution
# [9] = peptide modifications: H2BK20ac H2BK23ac H2BK27ac H2BK28ac, binder concentration: 1:2,000 dilution
# [10] = peptide modifications: H2BK20ac H2BK23ac H2BK27ac H2BK28ac, binder concentration: 1:10,000 dilution
# [11] = peptide modifications: H2BK20ac H2BK27ac H2BK28ac, binder concentration: 1:2,000 dilution
# [12] = peptide modifications: H2BK20ac H2BK27ac H2BK28ac, binder concentration: 1:10,000 dilution
# [13] = peptide modifications: H2BK20ac H2BK24ac H2BK27ac, binder concentration: 1:2,000 dilution
# [14] = peptide modifications: H2BK20ac H2BK24ac H2BK27ac, binder concentration: 1:10,000 dilution
binder,measurement,setting,value
AVTKAQKKDGKKR [H2B 17-29 A V T Kac A Q Kac K D G K Kac R],peptide microarray binding signal,"[1]; peptide modifications: H2BK20ac H2BK23ac H2BK28ac, binder concentration: 50 nM",0.00429 ± 0.00027
same,peptide microarray binding signal,"[1]; peptide modifications: H2BK20ac H2BK23ac H2BK28ac, binder concentration: 500 nM",0.00667 ± 0.00058
same,peptide microarray binding signal,"[2]; peptide modifications: H2BK20ac H2BK23ac H2BK28ac, binder concentration: 10 nM",0.0115 ± 0.00023
same,peptide microarray binding signal,"[2]; peptide modifications: H2BK20ac H2BK23ac H2BK28ac, binder concentration: 100 nM",0.0129 ± 0.0013
same,peptide microarray binding signal,[3]; [5],0.00221 ± 0.00083
same,peptide microarray binding signal,[3]; [6],0.00097 ± 9.9e-06
same,peptide microarray binding signal,[4]; [5],0.000634 ± 2e-05
same,peptide microarray binding signal,[4]; [6],0.00104 ± 4.3e-05
AVTKAQKKDGKKR [H2B 17-29 A V T Kac A Q Kac Kac D G Kac K R],peptide microarray binding signal,"[1]; peptide modifications: H2BK20ac H2BK23ac H2BK24ac H2BK27ac, binder concentration: 50 nM",0.00357 ± 0.00035
same,peptide microarray binding signal,"[1]; peptide modifications: H2BK20ac H2BK23ac H2BK24ac H2BK27ac, binder concentration: 500 nM",0.00643 ± 0.00011
same,peptide microarray binding signal,"[2]; peptide modifications: H2BK20ac H2BK23ac H2BK24ac H2BK27ac, binder concentration: 10 nM",0.00579 ± 0.00026
same,peptide microarray binding signal,"[2]; peptide modifications: H2BK20ac H2BK23ac H2BK24ac H2BK27ac, binder concentration: 100 nM",0.00702 ± 0.00069
same,peptide microarray binding signal,[3]; [7],0.00136 ± 0.0002
same,peptide microarray binding signal,[3]; [8],0.00131 ± 2.6e-05
same,peptide microarray binding signal,[4]; [7],0.000982 ± 0.00011
same,peptide microarray binding signal,[4]; [8],0.0011 ± 2.2e-05
AVTKAQKKDGKKR [H2B 17-29 A V T Kac A Q Kac K D G Kac Kac R],peptide microarray binding signal,"[1]; peptide modifications: H2BK20ac H2BK23ac H2BK27ac H2BK28ac, binder concentration: 50 nM",0.00414 ± 0.00019
same,peptide microarray binding signal,"[1]; peptide modifications: H2BK20ac H2BK23ac H2BK27ac H2BK28ac, binder concentration: 500 nM",0.00762 ± 0.00011
same,peptide microarray binding signal,"[2]; peptide modifications: H2BK20ac H2BK23ac H2BK27ac H2BK28ac, binder concentration: 10 nM",0.00913 ± 0.00015
same,peptide microarray binding signal,"[2]; peptide modifications: H2BK20ac H2BK23ac H2BK27ac H2BK28ac, binder concentration: 100 nM",0.0159 ± 0.00082
same,peptide microarray binding signal,[3]; [9],0.00168 ± 6.8e-05
same,peptide microarray binding signal,[3]; [10],0.0024 ± 4.3e-05
same,peptide microarray binding signal,[4]; [9],0.000861 ± 5.4e-05
same,peptide microarray binding signal,[4]; [10],0.000923 ± 9.6e-06
AVTKAQKKDGKKR [H2B 17-29 A V T Kac A Q K K D G Kac Kac R],peptide microarray binding signal,"[1]; peptide modifications: H2BK20ac H2BK27ac H2BK28ac, binder concentration: 50 nM",0.00398 ± 4.1e-05
same,peptide microarray binding signal,"[1]; peptide modifications: H2BK20ac H2BK27ac H2BK28ac, binder concentration: 500 nM",0.00567 ± 0.00013
same,peptide microarray binding signal,"[2]; peptide modifications: H2BK20ac H2BK27ac H2BK28ac, binder concentration: 10 nM",0.003819 ± 3.5e-05
same,peptide microarray binding signal,"[2]; peptide modifications: H2BK20ac H2BK27ac H2BK28ac, binder concentration: 100 nM",0.00404 ± 0.00021
same,peptide microarray binding signal,[3]; [11],0.000812 ± 0.00014
same,peptide microarray binding signal,[3]; [12],0.00114 ± 1.2e-05
same,peptide microarray binding signal,[4]; [11],0.0005135 ± 4.8e-06
same,peptide microarray binding signal,[4]; [12],0.00075 ± 7.9e-06
AVTKAQKKDGKKR [H2B 17-29 A V T Kac A Q K Kac D G Kac K R],peptide microarray binding signal,"[1]; peptide modifications: H2BK20ac H2BK24ac H2BK27ac, binder concentration: 50 nM",0.00335 ± 0.0001
same,peptide microarray binding signal,"[1]; peptide modifications: H2BK20ac H2BK24ac H2BK27ac, binder concentration: 500 nM",0.00514 ± 0.00021
same,peptide microarray binding signal,"[2]; peptide modifications: H2BK20ac H2BK24ac H2BK27ac, binder concentration: 10 nM",0.0031 ± 0.00013
same,peptide microarray binding signal,"[2]; peptide modifications: H2BK20ac H2BK24ac H2BK27ac, binder concentration: 100 nM",0.00255 ± 0.00012
same,peptide microarray binding signal,[3]; [13],0.00289 ± 0.00021
same,peptide microarray binding signal,[3]; [14],0.00143 ± 2.4e-05
same,peptide microarray binding signal,[4]; [13],0.000649 ± 5.6e-05
same,peptide microarray binding signal,[4]; [14],0.0011 ± 1.1e-05

# — the supplement of paper PMC4022240
